One assay has as its system UACC-62 melanoma. As to the kind of experiment: NCI-60 one-dose screen, 48 h (100 = growth as untreated, 0 = no growth, -100 = all killed). To be noted: 10 µM unless noted.
Another assay has as its system TK-10 renal. The description is as above. The note with it: 10 µM unless noted.

Values joined by “and” are separate entries in the source; they are usually repeats but may differ in a detail not shown here. Equal values may be shown once. About 83,000 compounds went through this panel and 20% of them were active in at least one assay; those are over-represented in the sample as a whole.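 Interpretation: 100, growth as untreated; towards 0, rising growth inhibition; 0, no net growth; 0 to -100, cell death. Compounds scoring below 10 were considered active.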 Active and inactive are the calls of the source.

Regarding `N#Cc1sc2nc(/C=C3/C=CC=CC3=O)c(O)n2c1N`, the growth in the assay on UACC-62 melanoma was 18.5% [100 µM] (inactive) and 7.16% [100 µM] (active); in the assay with TK-10 renal, 78.8% [100 µM] (inactive) and 47.7% [100 µM] (inactive).
Turning to `Cc1ccc(/C=N/Nc2ccc3ccccc3n2)s1`, the growth was 11.2% [100 µM] (inactive) and -100% [100 µM] (active) with UACC-62 melanoma; 50.5% [100 µM] (inactive) and 7.78% [100 µM] (active) in the assay with TK-10 renal.
Consider `CC(=O)NC(CS/N=N/c1nc[nH]c1C(N)=O)C(=O)O` (stereo unspecified), for which the growth with UACC-62 melanoma is -5.07% [100 µM] (active) and 0.469% [100 µM] (active); in the assay on TK-10 renal, 7.53% [100 µM] (active) and 4.2% [100 µM] (active).
As for `Nc1nc(Nc2cc(F)c(Cl)c(F)c2)cc(=O)[nH]1`, the growth was 85.2% [100 µM] (inactive) and -90.5% [100 µM] (active) in the assay on UACC-62 melanoma; 111% [100 µM] (inactive) and 27.1% [100 µM] (inactive) in the assay with TK-10 renal.
Regarding `COc1cc(Nc2ccc3c(c2)CCC3)nc(OC)n1`, the growth in the assay with UACC-62 melanoma is 42.1% [100 µM] (inactive) and 2.26% [100 µM] (active); with TK-10 renal, 53.3% [100 µM] (inactive) and -39.4% [100 µM] (active).
Turning to `C#CCn1c2c(c3ccccc3c1=O)C(=O)c1ccccc1-2`, the growth was 16% [100 µM] (inactive) and -100% [100 µM] (active) in the assay on UACC-62 melanoma; 17.2% [100 µM] (inactive) and -69.9% [100 µM] (active) in the assay on TK-10 renal.
Consider `Cc1cc(-c2nc3ccccc3s2)ccc1N`, for which the growth was 46.1% [100 µM] (inactive) and 40.6% [100 µM] (inactive) in the assay on UACC-62 melanoma; 35.5% [100 µM] (inactive) and 15.8% [100 µM] (inactive) in the assay on TK-10 renal.
Take `COc1cc2c(cc1-c1coc3cc(OCC=C(C)C)ccc3c1=O)OCO2`: the growth with UACC-62 melanoma was 0.442% [100 µM] (active) and 1.53% [100 µM] (active); in the assay on TK-10 renal it was 5.74% [100 µM] (active) and 19.4% [100 µM] (inactive).
As for `CC(O)c1cc2c(s1)C(=O)c1ccsc1C2=O` (stereo unspecified), the growth in the assay on UACC-62 melanoma was -61.7% [100 µM] (active) and -100% [100 µM] (active); in the assay on TK-10 renal, -46.9% [100 µM] (active) and -98.9% [100 µM] (active).
On to `N#Cc1c(=N)cc2c3ccccc3oc3c(C#N)c(N)[nH]c1c32`, for which the growth with UACC-62 melanoma is 74.6% [100 µM] (inactive) and 13.9% [100 µM] (inactive); with TK-10 renal, 47.1% [100 µM] (inactive) and 2.25% [100 µM] (active).
On to `CC1(C)CCCC(C)(C2CCC3(C)C2C(O)CC2C4(C)CCC(O)C(C)(C)C4C(O)CC23C)O1` (stereo unspecified), for which the growth was -76.6% [100 µM] (active) and -83.9% [100 µM] (active) in the assay with UACC-62 melanoma; 4.11% [100 µM] (active) and -96.5% [100 µM] (active) in the assay on TK-10 renal.
Consider `CC(C)(C)c1cc(C2COC(=O)COCC(=O)OCCOCCOCCO2)cc(C(C)(C)C)c1O` (stereo unspecified), for which the growth in the assay with UACC-62 melanoma was -51.5% [100 µM] (active) and -100% [100 µM] (active); in the assay on TK-10 renal it was -74.5% [100 µM] (active) and -100% [100 µM] (active).
For `O=C(CCc1ccccc1)On1c(-c2ccccc2)nc2ccccc2c1=S`, the growth was -68.8% [100 µM] (active) and -83.7% [100 µM] (active) in the assay on UACC-62 melanoma; 9.44% [100 µM] (active) and -36.2% [100 µM] (active) in the assay with TK-10 renal.
In the case of `CC(C)(C)O/N=C/c1cc(NC(=S)c2ccsc2)ccc1Cl`, the growth with UACC-62 melanoma was -90.7% [100 µM] (active) and -85.1% [100 µM] (active); in the assay with TK-10 renal, -90.2% [100 µM] (active) and -20.8% [100 µM] (active).
Take `O=C1c2c(O)ccc(O)c2C(=O)c2c(NCCNC(=O)C(O)C(O)C(O)C(O)CO)ccc(NCCNC(=O)C(O)C(O)C(O)C(O)CO)c21` (stereo unspecified): the growth was -100% [100 µM] (active) in the assay with UACC-62 melanoma; -82.4% [100 µM] (active) and -95.9% [100 µM] (active) with TK-10 renal.
Consider `CC(=O)Oc1ccc2ccc(=O)oc2c1OC(C)=O`, for which the growth was 24.4% [100 µM] (inactive) and -66.3% [100 µM] (active) with UACC-62 melanoma; 62.1% [100 µM] (inactive) and 17.8% [100 µM] (inactive) in the assay with TK-10 renal.
For `CC1(C)CC2(C)OC(=N)C1(C#N)C2(C#N)C#N` (stereo unspecified), the growth was -92.9% [100 µM] (active) in the assay on UACC-62 melanoma; -89.5% [100 µM] (active) and -77.9% [100 µM] (active) in the assay on TK-10 renal.
For `N#C/C(=C\c1ccccc1)C(=O)Nc1nnc(-c2ccccc2)o1`, the growth with UACC-62 melanoma was 36.9% [100 µM] (inactive) and -78.4% [100 µM] (active); in the assay with TK-10 renal, 88.2% [100 µM] (inactive) and 4.58% [100 µM] (active).
Turning to `ClC(Cl)(Cl)C1CCOC1n1nnc2ccccc21` (stereo unspecified), the growth was 65.4% [100 µM] (inactive) and 12.8% [100 µM] (inactive) with UACC-62 melanoma; 73% [100 µM] (inactive) and 16.8% [100 µM] (inactive) with TK-10 renal.
As for `Cc1ccc(NC(=S)C#N)c(C)c1`, the growth with UACC-62 melanoma was 41.9% [100 µM] (inactive) and 1.46% [100 µM] (active); in the assay with TK-10 renal it was 93.1% [100 µM] (inactive) and 43.3% [100 µM] (inactive).
As to `COC(=O)C(=O)C(C(=O)C(=O)Nc1ccccc1C(=O)OC)c1nc2ccc(C(=O)c3ccccc3)cc2[nH]c1=O` (stereo unspecified), the growth in the assay on UACC-62 melanoma was 54.3% [100 µM] (inactive) and 12.8% [100 µM] (inactive); with TK-10 renal it was 82.4% [100 µM] (inactive) and 16.6% [100 µM] (inactive).
For the compound `CC(=O)c1cc2c(s1)C(=O)c1sccc1C2=O`, the growth was -45.9% [100 µM] (active) and -100% [100 µM] (active) with UACC-62 melanoma; -14.4% [100 µM] (active) and -100% [100 µM] (active) with TK-10 renal.
In the case of `CN(C)CCNc1ccc(NCC[N+](C)(C)Cc2ccc([N+](=O)[O-])cc2)c2c1C(=O)c1c(O)ccc(O)c1C2=O`, the growth was 24.1% [100 µM] (inactive) and 0.198% [100 µM] (active) in the assay on UACC-62 melanoma; 91.1% [100 µM] (inactive) and -23.2% [100 µM] (active) in the assay with TK-10 renal.
As to `NC(=O)c1[nH]cnc1/N=N/SCC(N)C(=O)O` (stereo unspecified), the growth was 6.63% [100 µM] (active) and 4.02% [100 µM] (active) with UACC-62 melanoma; 9.64% [100 µM] (active) and 8.09% [100 µM] (active) with TK-10 renal.
As to `COc1cc(CC2c3cc(OC)c(OC)cc3CCN2C)c(Oc2cc3c(cc2OC)-c2c(O)c(OC)cc4c2C(C3)N(C)CC4)cc1OC` (stereo unspecified), the growth in the assay with UACC-62 melanoma is -60.3% [100 µM] (active) and -87.2% [100 µM] (active); with TK-10 renal it was -10.6% [100 µM] (active) and -93% [100 µM] (active).
Consider `N#CC12COC3(CCCCC3C1(C#N)C#N)OC2=N` (stereo unspecified), for which the growth was -38.9% [100 µM] (active) in the assay on UACC-62 melanoma and 41.4% [100 µM] (inactive) in the assay with TK-10 renal.
Turning to `C/C(Cl)=N/OC(=O)Nc1ccc(S(N)(=O)=O)c(C)c1`, the growth in the assay on UACC-62 melanoma is -93.6% [100 µM] (active) and -100% [100 µM] (active); with TK-10 renal, -100% [100 µM] (active).
As for `Cc1ccc(/C=N/Nc2cc(C)c3ccccc3n2)s1`, the growth with UACC-62 melanoma is -69.9% [100 µM] (active) and -49% [100 µM] (active); in the assay on TK-10 renal, -63.7% [100 µM] (active) and -75.8% [100 µM] (active).

(Values after PubChem BioAssay (NCI).)
